# Test results as given in the supplement of paper PMC10849652.
# The full data set covers some 8,800 targets. This sample favours those with a hit. About 0.5% of all pairs of compound and target were hits. A number with no mark means an inactive call.
# Compound: CNC(=O)C1=CC=CC=C1NC2=NC(=NC=C2Cl)NC3=C(C=C(C=C3)N4CCOCC4)OC
# Assay: log2 fold change, soluble protein after heating vs DMSO (PISA); higher = thermal stabilisation; K562 lysate, 10 uM; active = over 0.2 and 3.5 SD of the protein, either way, in both replicates (recomputed)
# Method in brief: (§1)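 The values are log-two fold changes in thermal stability compared with solvent controls and come from duplicates. They were obtained by TMTpro 16plex LC-MS/MS, with channel sums equalised, on the supernatant after 21,000xg for 90 min. That supernatant came from crude K562 extract at 1 mg/mL protein treated with 10 μM compound for 30 min, heated for 3 min across 48°C-58°C, pooled and brought to 0.5% NP-40 at 4°C.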
# Chain of UniProt Q9NWX5 (Q9NWX5 whole entry, looked up): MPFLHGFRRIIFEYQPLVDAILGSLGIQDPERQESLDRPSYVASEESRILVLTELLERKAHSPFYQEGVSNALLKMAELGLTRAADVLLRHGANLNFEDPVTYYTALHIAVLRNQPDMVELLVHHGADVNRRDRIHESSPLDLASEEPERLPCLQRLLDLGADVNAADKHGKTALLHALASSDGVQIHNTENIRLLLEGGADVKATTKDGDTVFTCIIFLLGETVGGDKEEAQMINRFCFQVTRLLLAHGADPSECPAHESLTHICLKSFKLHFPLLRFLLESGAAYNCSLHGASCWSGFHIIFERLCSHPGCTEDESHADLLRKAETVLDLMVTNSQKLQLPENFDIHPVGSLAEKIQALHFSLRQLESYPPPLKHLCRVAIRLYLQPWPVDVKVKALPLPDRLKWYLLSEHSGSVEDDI
# Chain of UniProt Q99943 (Q99943 whole entry, looked up): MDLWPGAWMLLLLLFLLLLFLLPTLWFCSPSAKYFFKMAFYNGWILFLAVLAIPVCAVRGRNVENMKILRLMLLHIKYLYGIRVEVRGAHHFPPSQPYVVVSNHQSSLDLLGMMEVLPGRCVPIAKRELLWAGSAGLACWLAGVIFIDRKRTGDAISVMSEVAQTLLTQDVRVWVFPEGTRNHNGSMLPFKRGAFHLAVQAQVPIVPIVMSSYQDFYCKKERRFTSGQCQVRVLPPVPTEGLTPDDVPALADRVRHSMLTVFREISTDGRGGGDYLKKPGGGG
# Chain of UniProt P40616 (P40616 whole entry, looked up): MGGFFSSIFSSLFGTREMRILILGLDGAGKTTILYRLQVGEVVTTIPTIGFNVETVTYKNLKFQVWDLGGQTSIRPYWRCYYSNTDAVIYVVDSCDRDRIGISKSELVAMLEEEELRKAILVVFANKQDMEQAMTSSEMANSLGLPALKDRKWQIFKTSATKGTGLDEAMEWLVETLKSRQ
# Chain of UniProt O75843 (O75843 whole entry, looked up): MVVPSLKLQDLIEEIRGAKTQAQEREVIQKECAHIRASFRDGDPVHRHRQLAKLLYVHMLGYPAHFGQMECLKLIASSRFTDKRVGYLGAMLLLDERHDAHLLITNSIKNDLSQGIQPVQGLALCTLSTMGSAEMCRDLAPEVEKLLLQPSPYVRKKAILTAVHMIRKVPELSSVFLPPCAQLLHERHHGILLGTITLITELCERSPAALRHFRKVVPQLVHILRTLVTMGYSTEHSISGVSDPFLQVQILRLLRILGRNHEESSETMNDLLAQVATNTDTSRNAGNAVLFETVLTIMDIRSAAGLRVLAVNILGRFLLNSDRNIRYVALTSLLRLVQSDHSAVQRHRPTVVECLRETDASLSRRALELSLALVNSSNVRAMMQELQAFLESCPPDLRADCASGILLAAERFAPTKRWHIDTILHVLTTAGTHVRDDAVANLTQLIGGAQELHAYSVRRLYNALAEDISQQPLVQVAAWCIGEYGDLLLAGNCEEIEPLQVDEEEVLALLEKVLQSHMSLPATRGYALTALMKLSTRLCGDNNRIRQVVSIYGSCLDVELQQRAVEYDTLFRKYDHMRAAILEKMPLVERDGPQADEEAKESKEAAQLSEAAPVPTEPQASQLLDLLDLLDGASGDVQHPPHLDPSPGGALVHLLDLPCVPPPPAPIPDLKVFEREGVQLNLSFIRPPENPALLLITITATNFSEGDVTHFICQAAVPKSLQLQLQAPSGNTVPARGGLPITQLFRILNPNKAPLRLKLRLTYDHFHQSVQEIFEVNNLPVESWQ
# Chain of UniProt Q9UHB7 (Q9UHB7 whole entry, looked up): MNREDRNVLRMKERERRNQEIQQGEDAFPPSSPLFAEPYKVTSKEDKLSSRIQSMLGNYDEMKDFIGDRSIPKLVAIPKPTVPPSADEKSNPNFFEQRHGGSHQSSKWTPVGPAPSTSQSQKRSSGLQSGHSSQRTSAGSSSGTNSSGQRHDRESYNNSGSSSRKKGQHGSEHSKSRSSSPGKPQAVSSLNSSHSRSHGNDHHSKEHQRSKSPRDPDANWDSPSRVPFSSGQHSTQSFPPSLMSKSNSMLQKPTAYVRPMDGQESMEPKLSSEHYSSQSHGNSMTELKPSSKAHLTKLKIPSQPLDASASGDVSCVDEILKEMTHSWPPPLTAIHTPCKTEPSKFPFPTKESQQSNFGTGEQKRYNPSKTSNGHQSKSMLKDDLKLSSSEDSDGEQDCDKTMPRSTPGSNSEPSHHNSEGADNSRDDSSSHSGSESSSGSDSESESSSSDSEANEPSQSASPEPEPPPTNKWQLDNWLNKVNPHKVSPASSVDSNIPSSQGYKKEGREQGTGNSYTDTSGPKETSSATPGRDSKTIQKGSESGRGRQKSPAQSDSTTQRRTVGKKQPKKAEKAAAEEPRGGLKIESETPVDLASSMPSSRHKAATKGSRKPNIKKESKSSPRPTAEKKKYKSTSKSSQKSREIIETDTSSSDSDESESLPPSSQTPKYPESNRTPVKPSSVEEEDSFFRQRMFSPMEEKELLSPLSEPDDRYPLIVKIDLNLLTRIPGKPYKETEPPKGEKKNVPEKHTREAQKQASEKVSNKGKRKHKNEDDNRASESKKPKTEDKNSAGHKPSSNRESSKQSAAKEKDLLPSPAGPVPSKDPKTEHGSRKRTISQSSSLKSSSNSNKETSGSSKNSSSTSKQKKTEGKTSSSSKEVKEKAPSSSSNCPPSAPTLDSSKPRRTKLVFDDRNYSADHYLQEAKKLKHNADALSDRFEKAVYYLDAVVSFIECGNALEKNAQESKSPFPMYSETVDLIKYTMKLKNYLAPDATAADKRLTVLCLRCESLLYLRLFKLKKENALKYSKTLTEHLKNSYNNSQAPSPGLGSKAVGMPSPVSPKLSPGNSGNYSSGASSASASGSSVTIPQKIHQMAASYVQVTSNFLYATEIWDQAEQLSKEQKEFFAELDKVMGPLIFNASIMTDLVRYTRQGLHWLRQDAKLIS
# Chain of UniProt P31751 (P31751 whole entry, looked up): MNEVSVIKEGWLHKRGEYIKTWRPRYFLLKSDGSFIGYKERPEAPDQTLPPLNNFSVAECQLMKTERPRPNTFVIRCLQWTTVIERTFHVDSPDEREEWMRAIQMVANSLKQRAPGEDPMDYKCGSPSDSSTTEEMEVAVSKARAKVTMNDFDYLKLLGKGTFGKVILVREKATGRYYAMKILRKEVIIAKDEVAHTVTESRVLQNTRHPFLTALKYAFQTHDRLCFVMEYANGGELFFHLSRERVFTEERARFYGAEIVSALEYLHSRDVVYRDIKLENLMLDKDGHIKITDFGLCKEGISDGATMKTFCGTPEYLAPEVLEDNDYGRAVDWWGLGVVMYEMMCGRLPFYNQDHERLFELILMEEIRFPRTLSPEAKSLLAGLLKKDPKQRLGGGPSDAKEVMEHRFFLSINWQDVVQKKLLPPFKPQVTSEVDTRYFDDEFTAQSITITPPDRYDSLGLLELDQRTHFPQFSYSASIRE
# Chain of UniProt P28288 (P28288 whole entry, looked up): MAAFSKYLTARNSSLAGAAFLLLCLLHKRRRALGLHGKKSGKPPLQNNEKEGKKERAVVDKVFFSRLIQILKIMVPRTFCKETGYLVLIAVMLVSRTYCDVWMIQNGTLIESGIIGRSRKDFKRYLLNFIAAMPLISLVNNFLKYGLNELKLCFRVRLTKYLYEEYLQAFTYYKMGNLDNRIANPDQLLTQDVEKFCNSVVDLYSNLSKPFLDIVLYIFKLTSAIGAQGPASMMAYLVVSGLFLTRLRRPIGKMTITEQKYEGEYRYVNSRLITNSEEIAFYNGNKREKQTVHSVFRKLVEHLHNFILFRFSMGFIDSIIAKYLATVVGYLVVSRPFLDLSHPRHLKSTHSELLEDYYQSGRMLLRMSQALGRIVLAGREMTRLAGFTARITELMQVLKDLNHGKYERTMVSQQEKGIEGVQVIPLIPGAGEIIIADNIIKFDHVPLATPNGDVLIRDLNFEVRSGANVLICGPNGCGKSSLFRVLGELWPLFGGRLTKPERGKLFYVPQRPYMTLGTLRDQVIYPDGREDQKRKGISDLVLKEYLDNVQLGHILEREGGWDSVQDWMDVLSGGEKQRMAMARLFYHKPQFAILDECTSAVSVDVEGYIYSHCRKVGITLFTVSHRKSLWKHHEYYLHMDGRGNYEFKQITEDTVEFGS
# Chain of UniProt Q6NXE6 (Q6NXE6 whole entry, looked up): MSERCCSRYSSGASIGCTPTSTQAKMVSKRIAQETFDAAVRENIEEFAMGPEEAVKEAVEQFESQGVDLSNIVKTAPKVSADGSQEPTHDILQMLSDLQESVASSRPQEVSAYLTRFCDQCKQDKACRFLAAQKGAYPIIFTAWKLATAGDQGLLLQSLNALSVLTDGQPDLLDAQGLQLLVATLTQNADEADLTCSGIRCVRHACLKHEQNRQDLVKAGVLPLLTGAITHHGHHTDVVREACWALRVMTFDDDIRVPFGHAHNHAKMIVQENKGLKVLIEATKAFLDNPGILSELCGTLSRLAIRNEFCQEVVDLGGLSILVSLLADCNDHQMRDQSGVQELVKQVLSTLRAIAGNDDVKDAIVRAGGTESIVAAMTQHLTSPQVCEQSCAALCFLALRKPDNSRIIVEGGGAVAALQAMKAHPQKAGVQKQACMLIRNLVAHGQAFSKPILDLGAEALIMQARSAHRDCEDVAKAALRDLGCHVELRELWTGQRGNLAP
# Chain of UniProt Q8N6T3 (Q8N6T3 whole entry, looked up): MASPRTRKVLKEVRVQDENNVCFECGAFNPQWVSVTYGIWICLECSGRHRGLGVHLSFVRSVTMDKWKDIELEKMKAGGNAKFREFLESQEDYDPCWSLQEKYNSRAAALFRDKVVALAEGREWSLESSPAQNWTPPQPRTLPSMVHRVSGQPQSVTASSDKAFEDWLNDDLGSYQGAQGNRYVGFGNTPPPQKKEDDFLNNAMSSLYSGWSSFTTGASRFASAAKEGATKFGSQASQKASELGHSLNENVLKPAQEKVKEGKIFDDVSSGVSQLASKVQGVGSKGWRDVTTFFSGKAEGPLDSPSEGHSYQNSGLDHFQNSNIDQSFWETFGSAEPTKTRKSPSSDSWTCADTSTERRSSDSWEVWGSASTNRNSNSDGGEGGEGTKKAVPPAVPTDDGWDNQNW
row,Target,log2 fold change
1,APAF1 (UniProt O14727),-0.026
2,ASCC2 (UniProt Q9H1I8),0.002
3,AP1G2 (UniProt O75843),0.068
4,ANLN (UniProt Q9NQW6),0.058
5,ABCD3 (UniProt P28288),-0.114
6,ACLY (UniProt P53396),-0.006
7,AKT2 (UniProt P31751),0.036
8,AIMP2 (UniProt Q13155),0.006
9,ACIN1 isoform 5 (UniProt Q9UKV3),-0.034
10,ANP32E (UniProt Q9BTT0),-0.007
11,ACADS (UniProt P16219),0.019
12,ANXA2 isoform 2 (UniProt P07355),-0.012
13,AMDHD2 isoform 3 (UniProt Q9Y303),0.018
14,ACSL4 (UniProt O60488),0.047
15,AKR1C3 (UniProt P42330),-0.052
16,ANP32A (UniProt P39687),-0.006
17,AFF4 (UniProt Q9UHB7),-0.046
18,ARL1 (UniProt P40616),0.079

row,Target,log2 fold change
1,ARHGAP25 isoform 4 (UniProt P42331),0.04
2,AK4 (UniProt P27144),-0.008
3,AIFM2 (UniProt Q9BRQ8),0.114
4,AK1 (UniProt P00568),-0.034
5,ABI1 isoform 9 (UniProt Q8IZP0),0.005
6,APOB (UniProt P04114),-0.021
7,AKR1B1 (UniProt P15121),-0.003
8,AGTPBP1 (UniProt Q9UPW5),0.024
9,ABCF2 isoform 2 (UniProt Q9UG63),-0.001
10,ARFGAP1 (UniProt Q8N6T3),0.105
11,AMD1 (UniProt P17707),0.071
12,AGPAT1 (UniProt Q99943),0.052
13,ASB6 (UniProt Q9NWX5),-0.006
14,AGL (UniProt P35573),0.014
15,ALDH5A1 isoform 2 (UniProt P51649),0.007
16,AKR1C2 (UniProt P52895),-0.021
17,ALG8 (UniProt Q9BVK2),-0.007
18,ARMC6 (UniProt Q6NXE6),0

# Compound: CNC(=O)c1ccc(Nc2ncc(C(F)(F)F)c(NCc3nccnc3N(C)S(C)(=O)=O)n2)cc1 [defactinib]
# Assay: as above
# Method in brief: as §1
row,Target,log2 fold change
1,APAF1 (UniProt O14727),-0.015
2,ASCC2 (UniProt Q9H1I8),0
3,AP1G2 (UniProt O75843),-0.006
4,ANLN (UniProt Q9NQW6),0.012
5,ABCD3 (UniProt P28288),-0.019
6,ACLY (UniProt P53396),-0.036
7,AKT2 (UniProt P31751),-0.013
8,AIMP2 (UniProt Q13155),-0.01
9,ACIN1 isoform 5 (UniProt Q9UKV3),-0.009
10,ANP32E (UniProt Q9BTT0),-0.018
11,ACADS (UniProt P16219),-0.011
12,ANXA2 isoform 2 (UniProt P07355),-0.011
13,AMDHD2 isoform 3 (UniProt Q9Y303),0.014
14,ACSL4 (UniProt O60488),0.054
15,AKR1C3 (UniProt P42330),0.017
16,ANP32A (UniProt P39687),0.016
17,AFF4 (UniProt Q9UHB7),0.077
18,ARL1 (UniProt P40616),0.001

row,Target,log2 fold change
1,ARHGAP25 isoform 4 (UniProt P42331),0.055
2,AK4 (UniProt P27144),0.003
3,AIFM2 (UniProt Q9BRQ8),0.045
4,AK1 (UniProt P00568),-0.035
5,ABI1 isoform 9 (UniProt Q8IZP0),-0.038
6,APOB (UniProt P04114),-0.04
7,AKR1B1 (UniProt P15121),-0.01
8,AGTPBP1 (UniProt Q9UPW5),-0.058
9,ABCF2 isoform 2 (UniProt Q9UG63),-0.039
10,ARFGAP1 (UniProt Q8N6T3),0.115
11,AMD1 (UniProt P17707),-0.003
12,AGPAT1 (UniProt Q99943),-0.007
13,ASB6 (UniProt Q9NWX5),0.019
14,AGL (UniProt P35573),0.024
15,ALDH5A1 isoform 2 (UniProt P51649),0.016
16,AKR1C2 (UniProt P52895),-0.05
17,ALG8 (UniProt Q9BVK2),0.001
18,ARMC6 (UniProt Q6NXE6),-0.003
